{"source": "PubChem BioAssay (EPA / NIEHS)", "note": "Values joined by “and” are separate entries in the source; they are usually repeats but may differ in a detail not shown here. Equal entries are not always repeated. Records with an inconclusive call do not appear. Some compounds were tested as several samples or in several runs, with calls that do not always agree. Active and inactive are the calls of the source. The calls were made as follows: active = hit-call score of the fitted dose curve at least 0.9, where 1 is the maximum; inconclusive = response in the unintended direction; inactive = score below 0.9."}
{"assay": "TOX21_p53_BLA_p2_viability: Viability Assessment in the Tox21 HCT-116 p53 Agonism Beta-lactamase Assay, Phase 2 (AID 2283591);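 also: compound exposure lasted 16 h at 37 °C; actives lower the ATP signal meaning cytotoxicity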", "excerpt": "TOX21_p53_BLA_p2 is a cell-based, single-readout assay that uses HCT116, a human intestinal cell line, […] in a 1536-well plate.TOX21_p53_BLA_p2_viability is an assay readout measuring cellular ATP content and detected with CellTiter-Glo Luciferase-coupled ATP quantitation.TOX21_p53_BLA_p2_viability used a type of viability reporter where loss-of-signal activity can be used to understand changes in the cell viability. Furthermore, this assay endpoint can be referred to as a secondary readout, because this assay has produced multiple assay endpoints where this one serves a viability function. To generalize the intended target to other relatable targets, this assay endpoint is annotated to the cell cycle intended target family, where the subfamily is cytotoxicity.\nThawing Method: Place 14 mL of pre-warmed thaw medium into a 15 mL of conical tub. Remove the vial of cells to be thawed from liquid nitrogen and thaw rapidly by placing at 37C in a water bath with gentle agitation for 1-2 minutes. Decontaminate the vial by wiping with 70% ethanol before opening in a biological safety cabinet. Transfer the vial contents drop-wise into 14 mL of thaw medium in a sterile 15-mL conical tub. Centrifuge cells at 900 rpm for 4 minutes and resuspend in thaw medium. Transfer contents to the T75 tissue culture flask containing Thaw Medium and place flask in a humidified 37C/5% CO2 incubator. Switch to growth medium at first passage.Propagation Method: Aspirate medium, rinse once in DPBS, add 0.25% Trypsin/EDTA and swirl to coat the cell evenly. Add an equal volume of Growth Medium to inactivate Trypsin after 2-3 minutes incubation at 37C. Centrifuge cells at 900 rpm for 4 minutes and resuspend in growth medium. Cell should be passage or fed at least twice a week.Assay Protocol: Harvest cells from culture in growth medium and resuspend in assay medium. 2.2 Dispense 4000 cells/5 uL/well into 1536-well black/clear bottom plates using a Multidrop dispenser. After the cells were incubated at 37C for 5 hours, 23 nL of compounds dissolved in DMSO were transferred to the assay plate by a PinTool resulting in a 217-fold dilution. Incubate the plates for 16 hours at 37C, 5% CO2. Add 1 uL of 6X LiveBLAzer FRET B/G (CCF4-AM) Substrate Mixture to each well using a BioRAPTR dispenser and incubate the plates at room temperature for 2 hours. Measure fluorescence intensity at 460 and 530 nm emission and 405 nm excitation by an Envision detector. Data is expressed as the ratio of 460nm/530nm emissions. Add 4 uL of Cell-titer Glo to each well using BioRAPTR and incubate the plates at room temperature for […]. For cell viability readout that measures cytotoxicity, 4 ul/well of CellTiter-Glo reagent was added into the assay plates using a Flying Reagent Dispenser. After 30 min incubation at room temperature, the luminescence intensity in the plates was measured using a ViewLux plate reader."}
{"smiles": "CCCCCCc1ccc(N)cc1", "outcome": "inactive"}
{"smiles": "CCCCCCCCCCCCOC(=O)c1cc(O)c(O)c(O)c1", "AC50": "21.7 µM (active) and 28.2 µM (active)"}
{"smiles": "NNc1nc(-c2ccc([N+](=O)[O-])cc2)cs1", "outcome": "inactive"}
{"smiles": "CC(C)(O)C(=O)c1ccccc1", "outcome": "inactive"}
{"smiles": "Nc1ccc(O)c(C(=O)O)c1", "outcome": "inactive"}
{"smiles": "O=C(CCCN1CCC(O)(c2ccc(Cl)cc2)CC1)c1ccc(F)cc1", "outcome": "inactive"}
{"smiles": "NCc1cccc(CN)c1", "outcome": "inactive"}
{"smiles": "CC(C)(C)c1ccc(CCC=O)cc1", "outcome": "inactive"}
{"smiles": "CN(C)c1ccc(C(=C2C=CC(=[N+](C)C)C=C2)c2ccccc2)cc1", "outcome": "inactive", "AC50": "1.83 µM (active)"}
{"smiles": "O=C(Nc1ccc(Cl)c(Cl)c1)c1cc(Cl)cc(Cl)c1O", "AC50": "0.558 µM (active)"}
{"smiles": "CCCCCCCCCCCCCCCC(=O)OC", "outcome": "inactive"}
{"smiles": "O=C1c2ccccc2C(=O)c2c(O)c(O)cc(O)c21", "outcome": "inactive"}
{"smiles": "C=CC(=O)OCC(CO)(COCC(COC(=O)C=C)(COC(=O)C=C)COC(=O)C=C)COC(=O)C=C", "AC50": "4.15 µM (active)"}
{"smiles": "O=c1cc(-c2ccccc2)oc2ccc3ccccc3c12", "outcome": "inactive"}
{"smiles": "COc1cc([N+](=O)[O-])ccc1N", "outcome": "inactive"}
{"smiles": "CCCCCCOC(=O)c1ccc(O)cc1", "outcome": "inactive"}
{"smiles": "NCCN", "outcome": "inactive"}
{"smiles": "COCN(COC)c1nc(N(COC)COC)nc(N(COC)COC)n1", "outcome": "inactive"}
{"smiles": "O=C(NO)c1ccccc1", "outcome": "inactive"}
{"smiles": "CCCCCCCCCCCC[N+](C)(C)CCCCCCCCCCCC", "AC50": "23.5 µM (active)"}
{"smiles": "Cc1cc(Cc2cc(C)cc(C(C)(C)C)c2O)c(O)c(C(C)(C)C)c1", "AC50": "10.8 µM (active) and 10.5 µM (active)"}
{"smiles": "CCOCCOCC", "outcome": "inactive"}
{"smiles": "CC(C)C=O", "outcome": "inactive"}
{"smiles": "CC1=CC(=O)c2ccccc2C1=O", "outcome": "inactive", "AC50": "51.1 µM (active)"}
{"smiles": "Cc1cc(C(C)(C)C)c(O)c(C(C)(C)C)c1", "outcome": "inactive"}
{"smiles": "C=CC(C)(CCC=C(C)C)OC(C)=O", "note": "(stereo not given)", "outcome": "inactive"}
{"smiles": "CCCC=O", "outcome": "inactive"}
{"smiles": "CCCCCCCCCCCC(=O)NCCCN(C)C", "AC50": "44.2 µM (active)"}
{"smiles": "CCN(CC)CC", "outcome": "inactive"}
{"smiles": "CC(=O)Nc1ccc(S(N)(=O)=O)cc1", "outcome": "inactive"}
{"smiles": "Cc1cc(=O)oc2cc(O)ccc12", "outcome": "inactive"}
{"smiles": "CC1=NN(c2ccccc2)C(=O)C1", "outcome": "inactive"}
{"smiles": "c1cnc2c(c1)ccc1cccnc12", "outcome": "inactive"}
{"smiles": "Cc1ccc(C)c(S(=O)(=O)O)c1", "outcome": "inactive"}
{"smiles": "CNNCc1ccc(C(=O)NC(C)C)cc1", "outcome": "inactive"}
{"smiles": "CCCCCC(C)OC(=O)COc1ccc(Cl)c2cccnc12", "note": "(stereo not given)", "outcome": "inactive"}
{"smiles": "CCCCc1oc2ccccc2c1C(=O)c1cc(I)c(OCCN(CC)CC)c(I)c1", "outcome": "inactive", "AC50": "59.9 µM (active)"}
